Experimental findings from ChEMBL document CHEMBL4513216, “Probing the Open Global Health Chemical Diversity Library for Multistage-Active Starting Points for Next-Generation Antimalarials” (ACS Infect Dis, 2020) are described below.

The whole screen tested about 69,000 compounds, of which about 8,600 (12%) showed an effect of 50% or more. For the sample, strong results were picked, then their nearest neighbours and some compounds at random.

The assay has as its system Plasmodium berghei. As to the kind of experiment: Screen against P. berghei liver stage (PbLuc), transformed with Luciferase, at 10uM. The following applies: tested at 10 uM. It is filed as functional, HepG2.
For `CN(CCc1noc(C2CC2)n1)C(=O)C1(N2CCCC2)CCCC1`, the INHIBITION was found to be 10.7%.

`CCC(C)NC(=O)CCc1ccc(OCC(F)(F)F)c(OC)c1` (stereo not given): the INHIBITION is 31.9%.

Turning to `COc1coc(CN2CCCC(CCc3ccc(F)cc3)C2)cc1=O` (stereo not given), the INHIBITION is listed as 73.5%.

Turning to `CC(C)(C)c1oc(C(N)=O)cc1CN1CCCCC(N)C1` (stereo not given), the INHIBITION is recorded as 51.8%.

With `COc1cc(F)cc2sc(NC(=O)COCC3CCCO3)nc12` (stereo not given), the INHIBITION is given as 16.1%.

Turning to `O=C(CN1CCC(c2ccccc2)C1)NCC(F)(F)F` (stereo not given), the INHIBITION was found to be 37.8%.

Turning to `Cc1nc(CN2CCN(c3nc4c(s3)c(C)nn4C)CC2)cs1`, the INHIBITION was found to be 73.9%.

As for `Cc1nc(N2CCCC2)nc2c1CCN(C(=O)CC1CCCC1)CC2`, the INHIBITION is recorded as -10.3%.

With `CCCn1nccc1NC(=O)c1ccc(Cl)c(N2CCNC2=O)c1`, the INHIBITION came out at 57%.

`CN1CCNC(Cc2ccc(-c3ccccc3)cc2)C1=O` (stereo not given): the INHIBITION was found to be 23.2%.

On to `Cn1cnc2ccc(NC(=O)CC3CCN(S(C)(=O)=O)CC3)cc21`, for which the INHIBITION is listed as -9.2%.

With `Cn1ccc(CN2CCC(c3ccccc3)CC2)cc1=O`, the INHIBITION is recorded as 38%.

With `Cc1nc(C(Cc2ccsc2)NC(=O)CN2CCOCC2)sc1C` (stereo not given), the INHIBITION is 30.45%.

For `CN(C)c1ccc(C(O)CNS(=O)(=O)C2CC2)cc1` (stereo not given), the INHIBITION is on record as 38.1%.

With `Cc1ccn(CC(=O)Nc2cc(-c3ccncc3)[nH]n2)n1`, the INHIBITION amounted to 39.6%.

For `CN(C)c1nc(N)nc(CN2CCCC(c3ccccc3)CC2)n1` (stereo not given), the INHIBITION worked out at 57.8%.

For the compound `CNC(=O)c1cc2c(nc1NCC(C)C)CCN(S(=O)(=O)N(C)C)CC2`, the INHIBITION stood at -23.4%.

With `Cc1nc2ccc(C(=O)N(CCC#N)CCC#N)cc2nc1C`, the INHIBITION is on record as -37.4%.

In the case of `O=C(C1=CCCC1)N1CCO[C@H]2[C@@H](Oc3ccccn3)CC[C@@H]21`, the INHIBITION turned out to be 30.1%.

Regarding `CC(=O)N(C)c1nc(Cn2nnnc2C(C)(C)C)cs1`, the INHIBITION came out at 24.2%.

On to `CC(C)C(=O)N1CCCC(Cc2cccnc2)C1` (stereo not given), for which the INHIBITION was 16.2%.

Consider `CCCOCC(=O)NS(=O)(=O)c1ccc2c(c1)OCCCO2`, for which the INHIBITION was found to be 51.6%.

As for `CN(CCNC(=O)N1CCN(Cc2ccon2)CC1)C1CCCC1`, the INHIBITION is on record as -6.02%.

On to `OC1(CNCCN2CCCc3ccccc32)CCNC1` (stereo not given), for which the INHIBITION is recorded as 9.55%.

With `CC(C)n1cc(CN2CCCN(C(=O)c3ccco3)CC2)cn1`, the INHIBITION turned out to be 25.1%.

Take `O=C1CN(C(=O)c2cc3c(F)cc(Br)cc3[nH]2)CCN1`: the INHIBITION is given as -44.2%.

Regarding `CS(=O)(=O)N1CCN(C(=O)CCn2cccn2)CC1`, the INHIBITION is reported as 17.32%.

`CN1CCNCC(Cc2cnc3ccccc3c2)C1` (stereo not given): the INHIBITION worked out at 52.7%.

Turning to `Cc1ccn2cc(C(=O)N3CCCC(Cn4cc(CO)nn4)C3)nc2c1` (stereo not given), the INHIBITION stood at 36.7%.

`O=C(C1CC1)N1Cc2[nH]nc(COCc3cccnc3)c2C1`: the INHIBITION stood at 11.6%.

As to `Cc1cc(C(=O)N(C)Cc2ccoc2)c(NC(=O)C(C)(C)C)s1`, the INHIBITION amounted to -28.9%.

Turning to `CCN(CC)CCNC(=O)CCc1c(C)nn(-c2ccccc2Cl)c1C`, the INHIBITION is recorded as 48%.

`CC(=O)NCc1noc2c1CN(Cc1cnn(C)c1)CC2`: the INHIBITION was 46.7%.

For the compound `CNc1cccc(C2CCCN(C(=O)Cc3ccccc3)C2)n1` (stereo not given), the INHIBITION was 81.2%.

As for `N[C@@H]1c2ccccc2C2(CCN(c3ccc(C(F)(F)F)cn3)CC2)[C@H]1O`, the INHIBITION is 78.3%.

Regarding `O=C(c1cncs1)N1CCOCC(Cc2ccncn2)C1` (stereo not given), the INHIBITION was 11.235%.

For `CNC(=O)c1cnc(C)nc1CCNC(=O)CCc1ccccc1`, the INHIBITION was found to be -0.232%.

As to `Cc1cc(-c2cnc(N3CCNC(=O)C3)nc2-c2cccnc2C)on1`, the INHIBITION was 39.2%.

On to `COc1ccc(CCC(=O)N2CCCCC2Cn2cccn2)cc1F` (stereo not given), for which the INHIBITION is recorded as -31.8%.

Turning to `Cc1cn2c(n1)CCC(NC(=O)CCCn1cncn1)C2` (stereo not given), the INHIBITION was 29.2%.

As for `CSCC(=O)NC1(c2cccc(Cl)c2)CC1`, the INHIBITION is given as 8.41%.

Take `CCc1cc(NC2CCC(O)CC2)n2nc(C)c(C)c2n1` (stereo not given): the INHIBITION came out at 25.1%.

For `COCCNC(=O)CN1CCC(N2CCN(C)C2=O)CC1`, the INHIBITION worked out at 48.2%.

With `CCN1C[C@H]2[C@@H](C1)N(c1ncc(F)cn1)CC[C@H]2OC`, the INHIBITION is 84.5%.

In the case of `CN1CC(Oc2ccc(Cl)cc2)=NC(SCC(=O)c2ccccc2)=N1`, the INHIBITION is 12.9%.

For `O=c1c(=CS(=O)(=O)Nc2ccc(Cl)cc2)[nH]c(=O)n2cccc12`, the INHIBITION worked out at -51.6%.

As for `CC(C)CN1CCC2(C1)CN(S(=O)(=O)c1cn(C)cn1)C2`, the INHIBITION is 35.8%.

`O=C(NCc1ccccc1)N1CCC(Oc2ncccc2Cl)CC1`: the INHIBITION amounted to 22.2%.

For the compound `CCCc1nc(CN(CC)C(=O)c2onc3ccccc23)no1`, the INHIBITION is on record as -14.1%.

Regarding `NC(=O)c1cccnc1N1CCN(c2ncnc3c2CCNC3)CC1`, the INHIBITION is reported as 31.7%.

`NC(=O)C1CCCN(C(=O)c2ccn(-c3ccc(F)cc3)n2)C1` (stereo not given): the INHIBITION is 0.914%.

Take `CN1CCCN(c2cnn(Cc3ccc(C(C)(C)C)cc3)c(=O)c2)CC1`: the INHIBITION is recorded as 15.7%.

Take `CC(C)[C@H](NS(C)(=O)=O)C(=O)NCc1cc(-c2ccccc2)n[nH]1`: the INHIBITION was 33.7%.

In the case of `O=C(NS(=O)(=O)c1c(Cl)cccc1Cl)c1cccc2c1OCCO2`, the INHIBITION was found to be 12.3%.

With `CCOCC1CN(C(=O)c2ccncn2)Cc2cnn(CC)c21` (stereo not given), the INHIBITION is 35.7%.
